# Source: PubChem BioAssay (National Center for Advancing Translational Sciences (NCATS))
# DT40 TDP1 CPT: DT40-hTDP1 cell growth loss with CPT; chicken DT40 Tdp1-/-;hTDP1 cells + 20 nM CPT, ATP luminescence, 48 h; Potency, µM (top dose mostly 46.2 µM), without a hit: at the highest dose activity change, negative = growth inhibition, usual class: inhibitors; hit rate 12% among 420,000; also: potency is read from the fitted curve at half-maximal effect; nearly all actives have a fitted effect of over 55% in size
#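 Chicken DT40 Tdp1-/- cells stably complemented with human TDP1 were seeded at 400 cells/well in medium containing 20 nM camptothecin, exposed to pin-transferred compounds, and grown at 37 °C for at least 48 hr. Viability was read as ATP luminescence.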
# IL1B secr inh: inhibitors of inflammasome signaling (IL-1 beta secretion); THP-1 LPS/ATP IL-1B secretion, AlphaLISA, 16 h; hits give low values; activity change, % at 57.5 µM; hit rate 4.7% among 360,000; AID 743279; in the data active = activity change below about -50%; inconclusive = mostly about -30% to -49%
#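 Secreted IL-1B measured by AlphaLISA bead assay after 16 h compound exposure of THP-1 cells; compounds (final up to 57.5 uM) added 1 h before LPS (250 ng/mL) and ATP (1.25 mM) stimulation; lower signal means less secretion.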
# TDP1 inh: blocks human tyrosyl-DNA phosphodiesterase 1; Q9NUW8; recombinant TDP1, AlphaScreen DNA substrate cleavage; Potency, µM (highest dose often 130 µM), for the others: top-dose activity change, negative = inhibition, hits mostly inhibitors; hit rate 0.28% among 350,000; AID 485290; also: potency is read from the fitted curve at half-maximal effect; nearly all actives have a fitted effect of over 40% in size
# Target sequence (Q9NUW8 whole entry, looked up): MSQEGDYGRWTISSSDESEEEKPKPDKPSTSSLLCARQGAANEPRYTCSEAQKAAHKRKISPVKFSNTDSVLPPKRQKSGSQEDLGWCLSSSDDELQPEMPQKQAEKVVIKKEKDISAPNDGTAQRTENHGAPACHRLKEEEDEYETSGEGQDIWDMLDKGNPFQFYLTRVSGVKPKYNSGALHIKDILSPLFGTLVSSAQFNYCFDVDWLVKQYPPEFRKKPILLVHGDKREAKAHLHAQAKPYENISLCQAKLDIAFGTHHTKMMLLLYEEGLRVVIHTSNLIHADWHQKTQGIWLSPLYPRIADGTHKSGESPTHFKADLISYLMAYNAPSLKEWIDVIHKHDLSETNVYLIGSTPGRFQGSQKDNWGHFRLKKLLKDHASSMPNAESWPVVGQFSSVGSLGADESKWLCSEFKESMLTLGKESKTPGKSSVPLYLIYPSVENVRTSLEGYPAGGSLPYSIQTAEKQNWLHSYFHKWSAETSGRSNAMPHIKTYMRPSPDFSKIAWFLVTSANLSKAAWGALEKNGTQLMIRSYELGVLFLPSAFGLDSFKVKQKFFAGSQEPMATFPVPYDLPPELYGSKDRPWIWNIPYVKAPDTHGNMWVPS
#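 AlphaScreen read-out: signal falls as enzyme removes the 3' tyrosine-FITC from a 5'-biotinylated DNA oligo (15 nM, 5 min, RT). Enzyme was E. coli-made recombinant Tdp1 at 1 nM, exposed to compound for 15 min beforehand; beads 10 ug/ml, 10 min.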
# DT40 TDP1 no CPT: qHTS for Inhibitors of human tyrosyl-DNA phosphodiesterase 1 (TDP1): qHTS in cells in absence of CPT; DT40 Tdp1-/- hTDP1 cells, no CPT, ATP luminescence, 48 h; Potency, µM (titrated, usually from 46.2 µM), without a hit: at the highest dose activity change, negative = growth inhibition, actives largely listed as inhibitors; hit rate 15% among 420,000; AID 686978, 2013; also: potency is read from the fitted curve at half-maximal effect; nearly all actives have a fitted effect of over 55% in size
#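 DT40 Tdp1-/-;hTDP1 cells, no CPT (DMSO vehicle only), 400 cells/well; compounds pin-transferred; ≥48 hr, 37 °C; CellTiter-Glo 30 min RT dark, luminescence read.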
# ELG1 DNA repair: ELG1-dependent DNA repair inhibition. HEK293T ELG1-luciferase reporter, luminescence, 16 h; DNA damage induced by 5-fluorouridine. Potency, µM (series often up to 46.1 µM), for the others: at the highest dose activity change, negative = inhibition, hits mostly inhibitors. hit rate 2.3% among 330,000. AID 504467; also: potency is read from the fitted curve at half-maximal effect; nearly all actives have a fitted effect of over 55% in size
#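 HEK293T cells expressing luciferase-tagged ELG1 (2,000/well) received 5-Fluorouridine plus compound or DMSO for 16 hr at 37 °C. Luciferase was read by ONE-Glo luminescence after 30 min at room temperature.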
# Giardia kill: kills Giardia lamblia | Giardia lamblia trophozoite viability | activity change, % at 7.66 µM, hits read low | hit rate 0.15% among 340,000 | AID 540267; in the data active = activity change below about -80%; inconclusive = between about -30% and that limit;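 also: parasites exposed to compound for two days anaerobically before the ATP read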
#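 Luminescence from cellular ATP indicates surviving trophozoites (100 cells/well) following 48 hrs anaerobic compound treatment at 37 deg C; signal develops 15-30 min at room temperature.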
# Starred values were filed as active, the others as inactive; u = inconclusive; x = no result shown; [ ] = dose if it differs, or a comment. In the library only some 19% were active in any assay of this set; here they are far more common. Unless noted, calls follow the shape of the dose curve; as a rule, active = well fitted curve in the direction sought with a large enough effect; inconclusive = small, poorly fitted or top-dose-only effect, or another doubt; inactive = no such curve, though single readings can be large; an effect the other way counts as inactive or inconclusive. % is scaled to controls: 0 for no effect and ±100 for the full control effect.
SMILES,DT40 TDP1 CPT,IL1B secr inh,TDP1 inh,DT40 TDP1 no CPT,ELG1 DNA repair,Giardia kill
CCn1c2ccccc2c2cc(NC(=O)COc3ccc(OC)cc3)ccc21,u,-29.6,7.9%,u,-2.4%,-1.0
CCOc1ccc2[nH]c(=O)c(CN(Cc3ccccc3)C(=O)N3CCCC3)cc2c1,20.6µM*,-17.6,-1.0%,u,u,1.6
CCCCC1=CC2=C(c3ccco3)C(=O)C(C)(OC(=O)c3ccc(OC)cc3)C(=O)C2=CN1CCCOC(C)C (configuration not stated),5.17µM*,-14.4,13.4%[12.3 µM],6.51µM*,-26.5%,-4.9
COC(=O)c1c(NC(=O)C2COc3ccccc3O2)sc2c1CCN(C(=O)OC)C2 (configuration not stated),16.4µM*,u,x,20.6µM*,x,x
Cc1sc2nc(SCC(=O)C(C)(C)C)n(Cc3ccco3)c(=O)c2c1C,13µM*,19.7,-1.0%,13µM*,u,-2.9
C=C(C)c1cccc(C(C)(C)NC(=O)NCc2ccncc2)c1,11.7%,20.0,2.8%,0.7%,u,-15.7
CCOc1ccc(C2C=C(c3cccc(OC)c3)Nc3nnnn32)cc1 (configuration not stated),u,x,7.1%,u,x,x
Nc1nonc1-n1nnc(C(=O)N/N=C/c2ccc(Br)cc2)c1CSC1=NCCS1,u,-101.5*,0.0%,25.9µM*,u,9.6
CC(C)c1ccc(OCC(=O)NCC(c2ccc(Cl)cc2)N2CCOCC2)cc1 (configuration not stated),u,x,0.5%,18.4µM*,x,x
COC(=O)c1c(-c2ccccc2)csc1NC(=O)c1c(-c2ccccc2)noc1C,-17.4%,-23.1,-1.8%,u,u,-22.1
COCCNC(=O)c1c(N)n(/N=C/c2cccs2)c2nc3ccccc3nc12,u,-2.9,2.3%,16.4µM*,u,-4.9
CCOCCCNC(=O)c1ccc2c(c1)N=C(CC)c1cc(Br)ccc1S2,0.0366µM*,-10.8,5.3%,0.0326µM*,u,4.9
O=C(COc1ccccc1F)NCC(c1ccc(F)cc1)N1CCOCC1 (configuration not stated),-18.8%,0.0,2.6%,-21.9%,-5.9%,-2.6
COc1cc2c(-c3ccccc3C)nc3c(c(C)nn3-c3ccccc3)c2cc1OC,23.1µM*,x,-6.6%[12.3 µM],u,x,x
c1ccc(-c2nnc(-c3ccccn3)nc2NC2CCCCC2)cc1,6.51µM*,84.9,7.0%,5.8µM*,18.4µM*,7.5
O=C(NCc1ccccc1)C(c1ccc(-c2ccccc2)cc1)N1CCN(C(=O)C2CCCO2)CC1 (configuration not stated),u,-11.2,x,u,x,x
CCOc1ccccc1CN1CCN(Cc2c[nH]c3ccccc23)CC1CCO (configuration not stated),9.2µM*,-4.6,x,16.4µM*,-9.2%,-18.0
CN1CCN(c2ncc3nc(-c4ccccc4)c(=O)n(Cc4ccc(F)cc4)c3n2)CC1,-11.7%,x,x,-29.6%,x,x
COc1ccc(CNC(=O)c2cc3ccccn3n2)c(OC)c1,u,x,0.0%,u,x,x
NC(=S)c1csc(CCNC(=O)c2ccccc2)n1,0.8%,-22.6,x,-20.5%,x,x
O=C(O)c1cccc(Br)c1,4.1%,-12.8,x,5.1%,x,17.7
Cc1ccc(N=C2SC(C(=O)Nc3ccc(OC(F)(F)F)cc3)C(N)=C2C(=O)Nc2c(C)cc(C)cc2C)cc1 (configuration not stated),u,-104.2*,-2.6%,u,-23.6%,-4.2
N#CC(=Nc1ccccc1)c1ccccc1,-1.2%,-25.1,x,-11.0%,x,-21.9
CCOc1cc(CNCCSc2nnnn2C)cc(Cl)c1OCc1ccc(Cl)cc1,13µM*,x,4.5%,13µM*,x,x
COc1cccc(NS(=O)(=O)c2cc3c(cc2C)N(C)CCO3)c1,u,21.8,x,u,-10.1%,10.1
C[C@]12c3[nH]c4cc(-c5ccco5)ccc4c3CCN1C(=O)[C@@H](CC(=O)NCCCn1ccnc1)C[C@@H]2C(=O)N1CCOCC1,-26.4%,-13.1,0.9%[56.1 µM],-3.9%,0.9%,-17.1
